PubChem BioAssay
Values joined by “and” are separate entries in the source; they are usually repeats but may differ in a detail not shown here. Equal entries are not always repeated. Active and inactive are the calls of the source.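 The calls were made as follows, unless noted: active = thallium flux through the channel raised or lowered by more than 3 SD from vehicle-only wells, actives on both sides; inactive = the rest.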

Tests used:
[1] = stimulators of nuclear beta-catenin in C2C12, primary screen, imaging, WNT3A-conditioned medium, mouse C2C12, NPC library (AID 1117326; in the data active = nuclear beta-catenin stimulation mostly above about 4.2%, no sharp cut-off; inactive = mostly below about 10%); conditions: stronger effect = higher value
[2] = stimulators of insulin release from INS-1E, primary screen, cell-based, 5 mM glucose, NPC library (AID 1117329;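 active = compound raises insulin release from rat beta cells at 5 mM glucose, no numeric limit stated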); conditions: rat INS-1E insulin secretion, at 10 µM, stronger effect = higher value
[3] = growth inhibition of GSK3B-pretreated HCT116 cells – cell-based, CellTiter-Glo, 0.2 to 20 µM (AID 1117336;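 active = compounds lowering colon cancer cell viability after pretreatment blocking the GSK3B kinase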); conditions: HCT116 viability after GSK3B inhibitor, at 20 µM, stronger effect = higher value
[4] = inhibition of endothelial tube formation, primary screen, imaging, VEGF stimulated, CD31 staining, tube area, NPC library (AID 1117340;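 active = compound that reduces growth-factor-driven endothelial tube area in a mixed cell culture, no cutoff stated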); conditions: VEGF-stimulated ADSC/ECFC co-culture, at 10 µM, stronger effect = higher value
[5] = glucagon-like peptide 1 release enhancers, primary assay, NCI-H716 cell line, NPC library (AID 1117341;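 active = compound raises GLP1 secretion from the human gut endocrine cells, with no numeric limit stated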); conditions: NCI-H716 cells, at 10 µM, stronger effect = higher value
[6] = HCT116 colon cancer cell growth inhibition, primary screen, CellTiter-Glo luminescence, NPC library (AID 1117342;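 active = compounds that lower survival of HCT116 colon cancer cells in the luminescence readout, no numeric limit stated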); conditions: at 20 µM (top of the series)
[7] = CellTiter-Glo luminescent readout of SW480 viability loss, NPC library primary (AID 1117343;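 active = compounds that lower viability of the colon cancer cells in the luminescence readout, with no numeric limit stated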); conditions: CellTiter-Glo luminescence; at 20 µM (top of the series)
[8] = decreased DLD-1 cellular survival, CellTiter-Glo luminescent readout, NPC compound collection, primary HTS (AID 1117346;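 active = compounds that lower survival of DLD-1 colon cancer cells in the luminescence readout, no cutoff given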); conditions: DLD-1 viability, CellTiter-Glo luminescence; at 20 µM (top of the series)
[9] = target: 6-phosphogluconate dehydrogenase, decarboxylating (Homo sapiens) (UniProt P52209); assay: 6PGD enzyme inhibitors, primary screen, biochemical, human, recombinant enzyme, NADPH absorbance (AID 1159550;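 active = at least 20% inhibition of 6-phosphogluconate dehydrogenase activity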); conditions: recombinant 6PGD, NADPH absorbance 341 nm; at 10 µM; stronger effect = higher value
Sequence of 6-phosphogluconate dehydrogenase, decarboxylating (Homo sapiens) (P52209 whole entry, looked up): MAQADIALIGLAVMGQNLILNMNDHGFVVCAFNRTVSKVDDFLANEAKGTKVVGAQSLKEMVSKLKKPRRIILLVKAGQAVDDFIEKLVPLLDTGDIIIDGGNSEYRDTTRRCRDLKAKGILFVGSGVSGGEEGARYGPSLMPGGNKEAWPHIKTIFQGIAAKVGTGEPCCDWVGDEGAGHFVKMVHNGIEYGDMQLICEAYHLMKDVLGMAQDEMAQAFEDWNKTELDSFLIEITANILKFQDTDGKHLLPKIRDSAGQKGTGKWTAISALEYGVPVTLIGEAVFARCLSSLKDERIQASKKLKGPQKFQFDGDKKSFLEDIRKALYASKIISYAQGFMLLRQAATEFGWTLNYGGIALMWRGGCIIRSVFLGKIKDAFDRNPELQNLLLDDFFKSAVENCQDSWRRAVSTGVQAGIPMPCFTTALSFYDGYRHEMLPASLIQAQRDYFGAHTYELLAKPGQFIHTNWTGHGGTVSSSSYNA

[10] = modulation of C. elegans fzo-1 (AID 1259413; call rule not given here;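 also: fzo-1 mutant C. elegans worms in liquid wells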); conditions: C. elegans fzo-1 modulator screen, mean read-out; stronger effect = higher value
[11] = differential killing of epithelial or mesenchymal cells, primary screen, imaging, PC-3E GFP, TEM4-18 mCherry, co-culture (AID 1345086;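 active = compounds killing one labelled cell type while sparing the other, by normalised counts and ratio limits, not self-fluorescent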;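 as to all read-outs here: cells exposed to compound for 72 h before imaging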;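 as to red/green cell ratio (normalised): normalised mesenchymal count divided by normalised epithelial count so high means epithelial killing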); conditions: imaging cell counts, at 1 µM; for red/green cell ratio (normalised): actives lie on both sides, counts scaled to control wells, 1 = unselective
[12] = survival rescue of mitochondrial mutant cells in low glucose, primary screen, MELAS cybrids, Rieske KO mouse fibroblasts, CellTiter-Glo (AID 1508586;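 active = mean z-score across replicates of 1.96 or higher in either the MELAS or the Rieske mutant cell line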;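 also: z relative to plate mean and SD of compound and empty wells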)
[13] = target: NAD(+) hydrolase SARM1 (Homo sapiens) (UniProt Q6SZW1); assay: SARM1 TIR NADase inhibitors, cell lysate, NAD-Glo luminescence (AID 1508614;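 active = compound whose remaining NAD level is above about 45 nM, limit read from the data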;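 also: higher remaining NAD means stronger inhibition of SARM1 NADase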); conditions: SAM-TIR HEK293T lysate NADase, at 1 µM, stronger effect = higher value
Sequence of NAD(+) hydrolase SARM1 (Homo sapiens) (Q6SZW1 whole entry, looked up, the tested form may be a part): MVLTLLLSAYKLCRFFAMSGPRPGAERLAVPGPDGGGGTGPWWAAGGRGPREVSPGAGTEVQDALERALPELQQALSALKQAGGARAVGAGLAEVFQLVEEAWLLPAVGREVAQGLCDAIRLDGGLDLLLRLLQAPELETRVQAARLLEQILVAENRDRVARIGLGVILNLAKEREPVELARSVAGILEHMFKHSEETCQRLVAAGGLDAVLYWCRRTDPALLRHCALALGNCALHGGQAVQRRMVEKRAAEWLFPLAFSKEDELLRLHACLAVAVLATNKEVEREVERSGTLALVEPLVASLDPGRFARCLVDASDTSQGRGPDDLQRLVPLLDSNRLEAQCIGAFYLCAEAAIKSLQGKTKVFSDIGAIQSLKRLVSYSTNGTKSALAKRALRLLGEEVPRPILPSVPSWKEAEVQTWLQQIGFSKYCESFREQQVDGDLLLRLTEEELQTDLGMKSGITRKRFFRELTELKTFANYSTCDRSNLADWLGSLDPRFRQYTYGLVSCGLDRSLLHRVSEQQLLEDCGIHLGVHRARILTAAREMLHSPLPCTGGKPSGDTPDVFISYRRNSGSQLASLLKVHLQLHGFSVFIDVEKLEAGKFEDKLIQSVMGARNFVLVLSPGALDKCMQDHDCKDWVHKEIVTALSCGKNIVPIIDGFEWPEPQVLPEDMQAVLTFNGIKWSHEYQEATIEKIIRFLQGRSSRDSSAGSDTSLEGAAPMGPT

[14] = target: Mitogen-activated protein kinase 7 (Homo sapiens) (UniProt Q13164); assay: ERK5 transactivation activators in reporter cells, primary screen, cell-based, HTS (AID 1508626;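 active = luciferase signal above three times the same-plate solvent-only control wells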;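 also: luciferase driven by Gal4-ERK5 fusion binding five Gal4 sites before minimal TATA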); conditions: HeLa Gal4-ERK5 transactivation, 18 h, at 5 µM, stronger effect = higher value
Sequence of Mitogen-activated protein kinase 7 (Homo sapiens) (Q13164 whole entry, looked up, the tested form may be a part): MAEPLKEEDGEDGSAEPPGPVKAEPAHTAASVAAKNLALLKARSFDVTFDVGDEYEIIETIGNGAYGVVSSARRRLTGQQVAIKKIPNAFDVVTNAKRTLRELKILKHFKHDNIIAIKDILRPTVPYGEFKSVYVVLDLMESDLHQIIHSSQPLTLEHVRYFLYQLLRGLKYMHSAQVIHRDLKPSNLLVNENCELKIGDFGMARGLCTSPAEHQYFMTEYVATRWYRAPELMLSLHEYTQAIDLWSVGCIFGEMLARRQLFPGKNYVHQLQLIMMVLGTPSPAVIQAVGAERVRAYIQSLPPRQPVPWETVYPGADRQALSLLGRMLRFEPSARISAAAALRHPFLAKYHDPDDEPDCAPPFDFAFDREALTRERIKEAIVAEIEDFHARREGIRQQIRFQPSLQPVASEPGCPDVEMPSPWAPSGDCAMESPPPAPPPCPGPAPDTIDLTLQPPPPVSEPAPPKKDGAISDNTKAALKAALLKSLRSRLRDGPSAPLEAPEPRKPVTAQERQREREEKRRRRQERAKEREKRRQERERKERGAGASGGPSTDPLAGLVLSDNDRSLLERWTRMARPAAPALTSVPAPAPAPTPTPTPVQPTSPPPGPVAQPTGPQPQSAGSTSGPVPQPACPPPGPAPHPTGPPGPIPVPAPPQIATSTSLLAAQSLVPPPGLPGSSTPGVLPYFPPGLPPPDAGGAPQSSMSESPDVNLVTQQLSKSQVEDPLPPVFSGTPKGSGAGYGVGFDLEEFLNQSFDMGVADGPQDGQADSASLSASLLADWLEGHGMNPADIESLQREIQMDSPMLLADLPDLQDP

F380Y = assay: modulators of BK channel variants, profiling panel, selectivity assay, cell-based, U2OS BacMam, thallium flux, beta subunits (AID 1259406); conditions: at 30 µM;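 also: initial slope of Thallos dye fluorescence rise after thallium is added; log ratio against the mean of 0.3% DMSO vehicle wells on the same plate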
F380Y/beta1 = assay: as above; conditions: at 30 µM
F380Y/beta2Delta = assay: as above; conditions: at 30 µM
[15] = ICB984 medulloblastoma cell growth inhibition, synergistic combos for chromothripsis tumors, cisplatin or BGB combos (AID 1671451; call rule not given here;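 also: cells exposed for 96 hours before readout; 0% = vehicle DMSO and 100% = killing by high DMSO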); conditions: ICB984 medulloblastoma cells, drug combinations, stronger effect = higher value
[16] = measured here: epithelial PC-3E GFP cell survival
[17] = measured here: mesenchymal TEM4-18 mCherry cell survival
[18] = MELAS cybrid survival, CellTiter-Glo 48 h, stronger effect = higher value
[19] = Rieske KO mouse fibroblast survival, CellTiter-Glo 72 h

COCCOC(=O)C1=C(C)NC(C)=C(C(=O)OC(C)C)C1c1cccc([N+](=O)[O-])c1 (stereo unspecified)
nuclear beta-catenin stimulation ([1]; at 10 µM): -0.6% (inactive)
nuclear beta-catenin stimulation ([1]; stimulation, at 2 µM): 1.2%
insulin secretion stimulation [2]: -0.5% (inactive)
viability decrease [3]: 46.2% (inactive)
tube area decrease [4]: -1.2% (inactive)
GLP1 secretion stimulation [5]: -0.1% (inactive)
inhibition of viability [6]: 77.9% (active)
viability decrease (inhibition) [7]: 55.7% (active)
viability decrease (inhibition) [8]: 27.1% (inactive)
inhibition [9]: 2.88% (inactive)
mean signal [10]: 225 (inactive)
red/green cell ratio (normalised) [11]: 1.09 (inactive)
normalised cell number [11, 16]: 1.07
normalised cell number [11, 17]: 1.17
z-score [12, 18]: -0.249 (inactive) and 1.31 (inactive) and 0.763 (inactive)
z-score [12, 19]: -0.137 and 1.51 and 1.35
remaining NAD [13]: 10 nM (inactive)
luciferase signal [14]: 48 AU (inactive)
log fold change Tl+ flux (F380Y): -0.0169 (inactive)
log fold change Tl+ flux (F380Y/beta1): 0.0464 (inactive)
log fold change Tl+ flux (F380Y/beta2Delta): -0.122 (active)

CC1COc2c(N3CCN(C)CC3)c(F)cc3c(=O)c(C(=O)O)cn1c23 (stereo unspecified)
nuclear beta-catenin stimulation ([1]; at 10 µM): -0.3% (inactive)
nuclear beta-catenin stimulation ([1]; stimulation, at 2 µM): -0.9%
insulin secretion stimulation [2]: 3.4% (inactive)
viability decrease [3]: 14.4% (inactive)
tube area decrease [4]: -15.9% (inactive)
GLP1 secretion stimulation [5]: 2.5% (inactive)
inhibition of viability [6]: 0.4% (inactive)
viability decrease (inhibition) [7]: -9.6% (inactive)
viability decrease (inhibition) [8]: -8.7% (inactive)
inhibition [9]: 0.495% (inactive)
mean signal [10]: 237 (inactive)
red/green cell ratio (normalised) [11]: 0.96 (inactive) and 1.29 (inactive)
normalised cell number [11, 16]: 1.1 and 0.91
normalised cell number [11, 17]: 1.06 and 1.18
z-score [12, 18]: -0.837 (inactive) and -0.951 (inactive) and -0.349 (inactive)
z-score [12, 19]: -0.0297 and -0.43 and -0.633
remaining NAD [13]: 10 nM (inactive)
luciferase signal [14]: 60 AU (inactive)
inhibition ([15]; BGB IC20 combo, at 0.005 µM): -17.9% and -25.7% and 9.81%
inhibition ([15]; BGB IC40 combo, at 0.005 µM): -33.2% and -21.8% and -24%
inhibition ([15]; BGB IC40 combo, at 0.05 µM): -26.1% and 10.2% and -18.3%
inhibition ([15]; at 0.5 µM): -27.6% (inactive) and 4.56% (inactive) and -22.5% (inactive)
inhibition ([15]; cisplatin combo, at 0.05 µM): -29.6% and 10.2% and -23%
inhibition ([15]; cisplatin combo, at 0.5 µM): -35.8% and -11.2% and -26.4%
inhibition ([15]; cisplatin combo, at 5 µM): -56.5% and 3.02% and -28.7%
inhibition ([15]; measured here: 5 uM single agent, at 5 µM): -20% and 15.7% and -1.17%
log fold change Tl+ flux (F380Y): 0.0183 (inactive)
log fold change Tl+ flux (F380Y/beta1): -0.00501 (inactive)
log fold change Tl+ flux (F380Y/beta2Delta): 0.0472 (inactive)

NNCCc1ccccc1
nuclear beta-catenin stimulation ([1]; at 10 µM): 1.9% (inactive)
nuclear beta-catenin stimulation ([1]; stimulation, at 2 µM): 0.7%
insulin secretion stimulation [2]: -0.6% (inactive)
viability decrease [3]: -32% (inactive)
tube area decrease [4]: 7.4% (inactive)
GLP1 secretion stimulation [5]: -0.4% (inactive)
inhibition of viability [6]: 5.1% (inactive)
viability decrease (inhibition) [7]: -14.5% (inactive)
viability decrease (inhibition) [8]: 7.4% (inactive)
inhibition [9]: 8.47% (inactive)
mean signal [10]: 213 (inactive)
red/green cell ratio (normalised) [11]: 0.88 (inactive)
normalised cell number [11, 16]: 1.03
normalised cell number [11, 17]: 0.91
z-score [12, 18]: -0.122 (inactive)
z-score [12, 19]: -0.108
remaining NAD [13]: 10 nM (inactive)
luciferase signal [14]: 44 AU (inactive)
log fold change Tl+ flux (F380Y): 0.0104 (inactive)
log fold change Tl+ flux (F380Y/beta1): -0.0168 (inactive)
log fold change Tl+ flux (F380Y/beta2Delta): -0.0213 (inactive)
